Test results published in PubChem BioAssay (NCI).
This is part of a sample that, as a whole, favours compounds with a hit. Of some 79,000 tested, about 15% had one in any assay. Calls of active or inactive are those of the source. No stated cut-off is given here; in the data, active means growth inhibition above about 70%; inactive means the rest.

Experiments:
[1] = NCI Yeast Anticancer Drug Screen. Data for the mlh1 strain (AID 171);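 further: 0% = growth of vehicle-treated control cultures of the same strain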; conditions: S. cerevisiae mlh1 strain growth inhibition, hits give high values
Summary of the method: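 Test agents were incubated with yeast bearing a defined DNA damage repair or cell cycle control alteration; values are growth inhibition normalised to vehicle-treated cultures.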

[2] = NCI Yeast Anticancer Drug Screen. Data for the sgs1 strain (AID 173);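 further: 0% = growth of vehicle-only control cultures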; conditions: S. cerevisiae sgs1 mutant, hits give high values
Summary of the method: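 Strain with an altered DNA repair or cell cycle pathway exposed to compound. Growth then measured. Value = inhibition versus vehicle control.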

[3] = NCI Yeast Anticancer Drug Screen. Data for the mlh1 rad18 strain (AID 175); conditions: S. cerevisiae mlh1 rad18 strain growth inhibition, hits give high values
Summary of the method: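 A repair-deficient yeast strain is exposed to test compound, and growth is scored relative to vehicle-treated controls.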

[4] = NCI Yeast Anticancer Drug Screen. Data for the rad18 strain (AID 177); conditions: S. cerevisiae rad18 mutant growth inhibition, hits give high values
Summary of the method: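 DNA-repair-defective yeast; compound treatment; growth inhibition scored against vehicle.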

[5] = NCI Yeast Anticancer Drug Screen. Data for the wt1 strain (AID 149);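 further: 0% = growth of vehicle-treated wt1 cultures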; conditions: S. cerevisiae wt1 strain (SPY 50644) growth inhibition, hits give high values
Summary of the method: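 wt1 strain grown with compound or vehicle; inhibition taken from the growth difference.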

[6] = NCI Yeast Anticancer Drug Screen. Data for the rad50EPP+ strain (AID 151);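 further: 0% = growth of vehicle-treated control cultures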; conditions: S. cerevisiae rad50 mutant strain, hits give high values
Summary of the method: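 Measured: growth inhibition of rad50EPP+ yeast. Reference: vehicle-treated controls. Screen uses strains with defined genetic alterations in DNA damage repair or cell cycle control.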

[7] = NCI Yeast Anticancer Drug Screen. Data for the mgt1 strain (AID 153); conditions: S. cerevisiae mgt1 mutant growth inhibition, hits give high values
Summary of the method: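 Compounds were applied to mgt1 mutant yeast, and growth was then compared against vehicle-treated control cultures to give percent inhibition.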

[8] = NCI Yeast Anticancer Drug Screen. Data for the rad50 strain (AID 155);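 further: 0% = growth of vehicle-only cultures of the same strain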; conditions: S. cerevisiae rad50 strain growth inhibition, hits give high values
Summary of the method: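 DNA repair mutant yeast, compound exposure, growth read-out; inhibition is taken relative to vehicle.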

[9] = NCI Yeast Anticancer Drug Screen. Data for the mec2-1 strain (AID 157); conditions: S. cerevisiae mec2-1 strain, hits give high values
Summary of the method: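 Compounds were applied to mec2-1 yeast cells. Their growth was then compared with that of vehicle-treated cultures to give growth inhibition.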

[10] = NCI Yeast Anticancer Drug Screen. Data for the rad14 strain (AID 159);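 further: 0% = growth of vehicle-treated control cultures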; conditions: S. cerevisiae rad14 strain growth inhibition, hits give high values
Summary of the method: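 DNA repair-defective yeast, compound-exposed; % growth inhibition derived by comparison with vehicle-treated controls.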

[11] = NCI Yeast Anticancer Drug Screen. Data for the CLN2oe strain (AID 163);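 further: 0% = growth of vehicle-only control cultures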; conditions: S. cerevisiae CLN2oe strain, hits give high values
Summary of the method: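 Cells of an engineered yeast line with disturbed cell-cycle regulation are treated with compound. Inhibition of growth is then calculated relative to the vehicle-treated reference.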

[12] = NCI Yeast Anticancer Drug Screen. Data for the cln2 rad14 strain (AID 165);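 further: 0% = growth equal to vehicle treated cultures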; conditions: S. cerevisiae cln2 rad14 strain, hits give high values
Summary of the method: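 Strain: cln2 rad14 yeast, altered in cell cycle control and DNA damage repair. Read-out: growth inhibition vs vehicle.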

[13] = NCI Yeast Anticancer Drug Screen. Data for the bub3 strain (AID 167); conditions: S. cerevisiae bub3 mutant strain, hits give high values
Summary of the method: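 In this screen, a yeast mutant lacking normal mitotic checkpoint function is challenged with compound. Relative growth versus vehicle gives the inhibition value.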

[14] = NCI Yeast Anticancer Drug Screen. Data for the wt2 strain (AID 169);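 further: 0% = growth of vehicle-treated yeast cultures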; conditions: S. cerevisiae wt2 strain growth inhibition, hits give high values
Summary of the method: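 Growth of compound-treated yeast is measured and expressed as inhibition relative to vehicle-only controls.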

[15] = NCI Yeast Anticancer Drug Screen. Data for the sgs1 mgt1 strain (AID 161);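 further: 0% = growth of cultures given vehicle only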; conditions: S. cerevisiae sgs1 mgt1 strain, hits give high values
Summary of the method: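 Percent growth inhibition was derived by comparing compound-exposed mutant yeast with vehicle-exposed cultures. The strain carries alterations in DNA damage repair.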

[16] = at 5.0 µM (retest, dose inferred, filed as 0.5)
[17] = at 50.0 µM (retest, dose inferred, filed as 5.0)

Measured: growth inhibition

COC1=C(N=[N+]=[N-])C(=O)c2ncccc2C1=O
inactive: [2]; at 1.2 µM 8% | [2]; at 3.7 µM 30% | [2]; at 11.0 µM 56% | [3]; [16] 69% | [4]; at 1.2 µM 60%
active: [1]; at 33.0 µM 80% | [1]; at 100.0 µM 94% | [2]; at 33.0 µM 84% | [2]; at 100.0 µM 94% | [3]; [17] 95% | [4]; at 3.7 µM 89% | [4]; at 11.0 µM 94% | [4]; at 33.0 µM 96% | [4]; at 100.0 µM 96%

O=[N+]([O-])C(=C(NCc1ccccc1)NCc1ccccc1)C(Cl)=C(Cl)Cl
active: [6]; at 33.0 µM 83% | [6]; at 100.0 µM 85% | [14]; at 100.0 µM 70% | [1]; at 100.0 µM 85% | [2]; at 100.0 µM 83% | [3]; [17] 83% | [3]; at 50.0 µM 81.5% | [4]; at 100.0 µM 85%
inactive: [5]; at 1.2 µM 1% | [5]; at 3.7 µM 2% | [5]; at 11.0 µM 7% | [5]; at 33.0 µM 10% | [5]; at 100.0 µM 41% | [6]; at 1.2 µM 3% | [6]; at 3.7 µM 18% | [6]; at 11.0 µM 56% | [7]; at 1.2 µM -2% | [7]; at 3.7 µM 3% | [7]; at 11.0 µM 5% | [7]; at 33.0 µM 29% | [7]; at 100.0 µM 62% | [8]; at 1.2 µM 1% | [8]; at 3.7 µM 1% | [8]; [16] -8% | [8]; at 11.0 µM 6% | [8]; at 33.0 µM 13% | [8]; [17] 57% | [8]; at 50.0 µM 26.6% | [8]; at 100.0 µM 52% | [9]; at 1.2 µM -1% | [9]; at 3.7 µM 0% | [9]; [16] -7% | [9]; at 11.0 µM 4% | [9]; at 33.0 µM 14% | [9]; [17] 24% | [9]; at 50.0 µM 23.6% | [9]; at 100.0 µM 54% | [10]; at 1.2 µM -4% | [10]; at 3.7 µM -3% | [10]; at 11.0 µM 1% | [10]; at 33.0 µM 11% | [10]; at 100.0 µM 56% | [11]; at 1.2 µM -5% | [11]; at 3.7 µM -3% | [11]; at 11.0 µM 6% | [11]; at 33.0 µM 14% | [11]; at 100.0 µM 62% | [12]; [16] 40% | [12]; [17] 55% | [12]; at 50.0 µM 64.2% | [13]; at 1.2 µM -5% | [13]; at 3.7 µM -9% | [13]; [16] 0% | [13]; at 11.0 µM 0% | [13]; at 33.0 µM 5% | [13]; [17] 42% | [13]; at 50.0 µM 33% | [13]; at 100.0 µM 49% | [14]; at 1.2 µM 1% | [14]; at 3.7 µM 2% | [14]; at 11.0 µM 9% | [14]; at 33.0 µM 19% | [1]; at 1.2 µM 4% | [1]; at 3.7 µM 1% | [1]; at 11.0 µM 9% | [1]; at 33.0 µM 25% | [2]; at 1.2 µM 1% | [2]; at 3.7 µM 7% | [2]; at 11.0 µM 15% | [2]; at 33.0 µM 39% | [3]; [16] 12% | [4]; at 1.2 µM -1% | [4]; at 3.7 µM 1% | [4]; at 11.0 µM 5% | [4]; at 33.0 µM 20%

CCN(CC)CCSc1c2ccccc2nc2cc(NCC(=O)Nc3ccccc3-c3ccccc3NC(=O)CNc3ccc4c(SCCN(CC)CC)c5ccccc5nc4c3)ccc12
active: [5]; at 100.0 µM 96% | [6]; at 100.0 µM 89% | [7]; at 33.0 µM 85% | [7]; at 100.0 µM 97% | [8]; at 33.0 µM 75% | [8]; [17] 96% | [8]; at 50.0 µM 89.5% | [8]; at 100.0 µM 95% | [9]; at 33.0 µM 91% | [9]; [17] 98% | [9]; at 50.0 µM 89.5% | [9]; at 100.0 µM 97% | [15]; [17] 97% | [15]; at 50.0 µM 89.2% | [11]; at 100.0 µM 96% | [13]; at 33.0 µM 92% | [13]; [17] 89% | [13]; at 50.0 µM 90.5% | [13]; at 100.0 µM 98% | [14]; at 100.0 µM 96% | [1]; at 33.0 µM 80% | [1]; at 100.0 µM 96% | [2]; at 100.0 µM 96%
inactive: [5]; at 1.2 µM -21% | [5]; at 3.7 µM -16% | [5]; at 11.0 µM -25% | [5]; at 33.0 µM 23% | [6]; at 1.2 µM 9% | [6]; at 3.7 µM 10% | [6]; at 11.0 µM -8% | [6]; at 33.0 µM 38% | [7]; at 1.2 µM 9% | [7]; at 3.7 µM 17% | [7]; at 11.0 µM 19% | [8]; at 1.2 µM 13% | [8]; at 3.7 µM 15% | [8]; [16] 23% | [8]; at 11.0 µM 15% | [9]; at 1.2 µM 23% | [9]; at 3.7 µM 22% | [9]; [16] 20% | [9]; at 11.0 µM 16% | [15]; [16] 21% | [11]; at 1.2 µM 2% | [11]; at 3.7 µM 7% | [11]; at 11.0 µM 11% | [11]; at 33.0 µM 44% | [12]; [16] 15% | [12]; [17] 13% | [12]; at 50.0 µM 41% | [13]; at 1.2 µM 36% | [13]; at 3.7 µM 30% | [13]; [16] 27% | [13]; at 11.0 µM 31% | [14]; at 1.2 µM -5% | [14]; at 3.7 µM -3% | [14]; at 11.0 µM 2% | [14]; at 33.0 µM 48% | [1]; at 1.2 µM -12% | [1]; at 3.7 µM -7% | [1]; at 11.0 µM -5% | [2]; at 1.2 µM -14% | [2]; at 3.7 µM -18% | [2]; at 11.0 µM -22% | [2]; at 33.0 µM 63%
